Shown is part of a subset that was picked to be rich in hits.
KDM5B inh: blocks human KDM5B histone demethylase activity; Potency, µM (titrated, usually from 57.7 µM), hits mostly inhibitors; Q9UGL1; KDM5B demethylase, FDH-coupled NADH fluorescence (FDH is formaldehyde dehydrogenase); hit rate 2.6% among 220,000; active = well fitted inhibition curve with a large enough effect; note: 0% is about no effect; nearly all actives have a fitted effect of over 70% in size
Target sequence (Q9UGL1 whole entry, looked up): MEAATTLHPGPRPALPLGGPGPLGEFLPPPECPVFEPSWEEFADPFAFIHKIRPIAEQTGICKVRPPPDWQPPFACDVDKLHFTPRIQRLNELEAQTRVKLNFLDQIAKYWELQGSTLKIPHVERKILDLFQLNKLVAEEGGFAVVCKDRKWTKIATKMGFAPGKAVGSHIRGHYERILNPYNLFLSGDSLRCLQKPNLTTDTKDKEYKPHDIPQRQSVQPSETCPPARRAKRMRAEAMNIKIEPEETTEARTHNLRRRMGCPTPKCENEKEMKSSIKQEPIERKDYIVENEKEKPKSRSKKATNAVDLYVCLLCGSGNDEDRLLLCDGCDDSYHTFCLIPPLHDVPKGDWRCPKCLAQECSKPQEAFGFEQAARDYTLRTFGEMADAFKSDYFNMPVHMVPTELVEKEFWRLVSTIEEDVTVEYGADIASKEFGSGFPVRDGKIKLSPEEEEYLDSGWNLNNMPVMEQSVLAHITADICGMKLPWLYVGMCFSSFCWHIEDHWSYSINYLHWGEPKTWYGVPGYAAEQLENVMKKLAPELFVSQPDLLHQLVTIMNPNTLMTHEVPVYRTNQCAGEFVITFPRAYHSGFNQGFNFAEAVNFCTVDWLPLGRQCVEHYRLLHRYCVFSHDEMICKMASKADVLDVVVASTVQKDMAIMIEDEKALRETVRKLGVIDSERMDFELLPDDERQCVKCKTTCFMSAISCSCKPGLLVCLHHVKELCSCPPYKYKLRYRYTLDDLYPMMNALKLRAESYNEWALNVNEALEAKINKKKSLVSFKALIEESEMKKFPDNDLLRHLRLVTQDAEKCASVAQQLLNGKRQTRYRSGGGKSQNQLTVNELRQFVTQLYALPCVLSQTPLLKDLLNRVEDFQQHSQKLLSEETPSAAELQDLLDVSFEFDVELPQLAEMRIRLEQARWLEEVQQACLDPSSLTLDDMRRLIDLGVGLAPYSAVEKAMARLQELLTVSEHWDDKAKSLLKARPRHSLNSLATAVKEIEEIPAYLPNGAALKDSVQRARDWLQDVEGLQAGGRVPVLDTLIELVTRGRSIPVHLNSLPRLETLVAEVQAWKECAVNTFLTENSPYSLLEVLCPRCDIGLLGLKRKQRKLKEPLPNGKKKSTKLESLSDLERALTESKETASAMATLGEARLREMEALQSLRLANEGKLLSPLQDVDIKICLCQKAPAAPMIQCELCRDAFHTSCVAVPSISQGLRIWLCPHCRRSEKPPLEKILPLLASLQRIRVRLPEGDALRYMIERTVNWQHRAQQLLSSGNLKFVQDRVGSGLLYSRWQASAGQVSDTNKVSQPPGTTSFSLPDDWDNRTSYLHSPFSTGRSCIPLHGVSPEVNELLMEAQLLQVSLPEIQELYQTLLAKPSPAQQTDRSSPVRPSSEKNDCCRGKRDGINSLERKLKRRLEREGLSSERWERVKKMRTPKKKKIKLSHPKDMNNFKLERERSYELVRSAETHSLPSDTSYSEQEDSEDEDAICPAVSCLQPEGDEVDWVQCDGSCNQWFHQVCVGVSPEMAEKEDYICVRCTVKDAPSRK
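KDM5BΔAP (200 nM final) in 50 mM HEPES pH 7.5, 0.01% Tween-20 was preincubated 10 min at RT with compound over a concentration range. Substrate mix (H3K4me3 12.5 µM, α-KG 25 µM, Fe²⁺, ascorbate, NAD⁺, FDH) was added, and NADH fluorescence change over 30 min gave dose-response curves.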
An asterisk follows results filed as active; i = inactive. Potency is the fitted concentration of half-maximal effect.

SMILES	KDM5B inh
Cc1ccc(S(=O)(=O)Nc2ccc(-c3cn4ccsc4n3)cc2)s1	i
Cc1ccnc(NC(=O)c2cc(C)nc3ccccc23)c1	i
COc1ccccc1Cn1ccn2nc3c(c2c1=O)CCCC3	i
COc1ccc(-c2c(C)noc2-c2ccc(O)cc2O)cc1OC	i
COc1ccc(-c2cc3c(ccn3C(C)C)c(C(=O)NCc3c(C)cc(C)[nH]c3=O)n2)cc1	25µM*
CC(Sc1nc2ccccc2o1)C(=O)NCC1CCCCC1 (stereo not given)	i
COc1cc(C#N)ccc1OCc1ccccc1Cl	i
N#Cc1ccc(C(=O)/C=C/c2ccc3c(c2)OCCO3)cc1	i
O=C1COc2ccc(-c3ccncc3)nc2CN1Cc1ccc(F)cc1	25µM*
CC(Oc1ccccc1)C(=O)N1CC(Oc2cccc(-c3nc(-c4ccccc4)no3)c2)C1 (stereo not given)	22µM*
O=C(NCc1cccnc1)c1cccnc1N1CC2CC(C1)[C@H]1CCCC(=O)N1C2 (stereo not given in full)	28µM*
Cc1ccc(-c2nc(Nc3ccc(N4CCOCC4)cc3)c3ccccc3n2)cc1	i
Cc1cccc(-c2nocc2CCC(=O)NCc2ccccc2F)c1	i
O=[N+]([O-])c1ccc(N/N=C/c2ccc(Br)cc2)cc1	i
CCC(C)NC(=O)c1ccc(-c2cccc(C#N)c2)o1 (stereo not given)	25µM*
CC(Sc1ncccn1)C(=O)O (stereo not given)	i
CN(Cc1ccccc1)Cc1cc(CC2(NCc3ccccc3F)COC2)no1	i
O=C(CCN(Cc1cccs1)C1CC1)NC1CC1	i
O=C(NCc1cccs1)c1cc(Br)cn2ccnc12	40µM*
O=C(CSc1nc2cc(Cl)ccc2c(=O)n1Cc1ccccc1)N1CCCCC1	i
Cc1cc(Br)ccc1NC(=O)c1ccc(=O)n(CCOc2ccccc2)n1	i
Cc1nn2c(c1-c1ccccc1C(C)C)N([S+](=O)([O-])c1ccc(C(C)C)cc1)CCC2	i
CC(NC(=O)c1cc(=O)c2ccccc2o1)c1ccccc1 (stereo not given)	i
COc1ccccc1-c1nnc([C@H]2CCN(C(=O)c3ccccc3)C2)o1	i
COCCCNC(=O)c1cnc2n[nH]c(-c3ccccc3)c2n1	i
SMILES	KDM5B inh
Cc1oc(-c2ccccc2)nc1CN1CCN(C(=O)c2ccco2)CC1	i
COc1ccc(-c2nnc([C@H]3CCN(S(=O)(=O)Cc4ccccc4)C3)o2)cc1	i
CN(Cc1ccsc1)C(=O)Cc1cccc(F)c1	i
CC(=O)N1CCN(c2cc(-c3ccc(Cl)cc3)nc3c(C)noc23)CC1	i
COCCNc1ncnc2c1CN(C1CCNC1)C(=O)CN2C (stereo not given)	i
CCc1n[nH]c(CC2CCN(C(=O)Nc3ccc4c(c3)OCCO4)CC2)n1	22µM*
CC(Oc1ccccc1Cl)C(=O)c1c[nH]c2ccccc12 (stereo not given)	i
CC(C)Oc1ccc(C(=O)NC2CCN(Cc3ccccc3)CC2)cc1	i
CC(=O)N1C[C@H](NC(=O)c2cc3c(n(C)c2=O)CCCC3)[C@@H](C2CC2)C1	28µM*
O=C(NC1CCCN(c2nc3ncccc3o2)C1)c1ccc(C(F)(F)F)cc1 (stereo not given)	i
CC(=O)c1c(OCCC(C)C)ccc2c(C)cc(=O)oc12	i
Cc1ccc(Cl)cc1NC(=O)CN1CCCN(c2ccc(C(F)(F)F)cn2)CC1	i
O=C(c1cc2ccccc2[nH]1)N1C[C@@H](CO)[C@H](c2ccccn2)C1	i
COc1ccc(Nc2nc(C(=O)OCC(=O)c3cccc(OC)c3)cs2)cc1	i
CC1=C[C@@H](CNC(=O)c2ccccn2)[C@H](C(C)C)C[C@H]1CC(=O)N1CCN(C)CC1	i
COc1ccc(S(=O)(=O)c2c(C)c(C)n(C(C)C)c2NC(=O)C2CC2)cc1	i
O=C1N[C@@H]2CCN(S(=O)(=O)Cc3ccccc3)[C@@H]2C(=O)N1c1ccc(F)cc1	i
O=c1c2nc(Nc3cccnc3)ccc2ncn1Cc1ccccc1	i
CN(C)S(=O)(=O)N1CCc2c(nc3cc(-c4ccccc4)[nH]n3c2=O)C1	22µM*
Cc1ccc(NC(=O)CN(C)C(=O)c2cc3cc(Cl)ccc3nc2C)cc1	i
COc1cccc(-c2cc(-c3ccncc3)c3cncn3c2)c1OC	i
Nn1c(SC(C(=O)Nc2ccc(F)cc2)c2ccccc2)nnc1-c1ccco1 (stereo not given)	i
O=C(O)Cc1cccc2cccnc12	i
C#CCN(CC)CC(=O)NCc1cccs1	i
Cc1nc2c(cc(Oc3cnccn3)c3ccsc32)s1	i
Oc1c(Cl)cccc1C=Nc1cc(C(F)(F)F)ccc1Oc1ccc(Cl)cc1	i
Cc1noc(-c2ccc(OC3CN(C(=O)c4sccc4C)C3)cc2)n1	i
O=C(CSc1nnc2c3c4c(sc3ncn12)CCCC4)Nc1cccc(Cl)c1	i

Screens from PubChem BioAssay.
